The panel holds about 83,000 compounds, 20% with a hit somewhere; the sample as a whole holds those more often.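 Percent growth is the endpoint: 0 to 100 indicates growth inhibition (40 means 60% inhibition), 0 means no net growth, and negative values indicate cell death.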 The source made the active and inactive calls. How the source made its calls: active means growth percent below 10; inactive means the rest.
Legend:
Experiment in all cases: NCI-60 one-dose screen, 48 h (100 = growth as untreated, 0 = no growth, -100 = all killed)
Conditions in all cases: 10 µM unless noted
NCI-H23 lung = system: NCI-H23 lung
NCI-H226 lung = system: NCI-H226 lung
NCI-H322M lung = system: NCI-H322M lung
HOP-62 NSCLC = system: HOP-62 NSCLC
NCI-H460 lung = system: NCI-H460 lung
HOP-92 NSCLC = system: HOP-92 NSCLC
NCI-H522 lung = system: NCI-H522 lung
A549/ATCC NSCLC = system: A549/ATCC NSCLC
786-0 renal = system: 786-0 renal
COLO 205 colon = system: COLO 205 colon
DU-145 prostate = system: DU-145 prostate
K-562 leukemia = system: K-562 leukemia
MALME-3M melanoma = system: MALME-3M melanoma
MDA-MB-231 breast = system: MDA-MB-231 breast
RXF 393 renal = system: RXF 393 renal
SF-268 CNS = system: SF-268 CNS
SF-295 CNS = system: SF-295 CNS
SF-539 CNS = system: SF-539 CNS
UACC-257 melanoma = system: UACC-257 melanoma
M14 melanoma = system: M14 melanoma

Measured: growth

C=C(C)[C@@H]1CC[C@]2(c3ncc(C)o3)CC[C@]3(C)[C@H](CC[C@@H]4[C@@](C)(CCC#N)[C@H](C(=C)C)CC[C@]43C)[C@@H]12
active: NCI-H23 lung -68.1% [100 µM] | NCI-H226 lung -55.2% [100 µM] | NCI-H322M lung -83.5% [100 µM] | HOP-62 NSCLC -86.1% [100 µM] | NCI-H460 lung -71.4% [100 µM] | HOP-92 NSCLC -85.7% [100 µM] | NCI-H522 lung -85.4% [100 µM] | A549/ATCC NSCLC -84.8% [100 µM] | 786-0 renal -85.6% [100 µM] | COLO 205 colon -82% [100 µM] | DU-145 prostate -76.4% [100 µM] | K-562 leukemia 4.09% [100 µM] | MALME-3M melanoma -87.5% [100 µM] | MDA-MB-231 breast -96.1% [100 µM] | RXF 393 renal -83.6% [100 µM] | SF-268 CNS -66.2% [100 µM] | SF-295 CNS -81.7% [100 µM] | SF-539 CNS -94.3% [100 µM] | UACC-257 melanoma -80.5% [100 µM] | M14 melanoma -68.4% [100 µM]

Nc1cc(N)c(N=Nc2ccc(S(=O)(=O)O)cc2)cc1N=Nc1ccc(-c2ccc(N=Nc3ccc(O)c(C(=O)O)c3)cc2)cc1
inactive: NCI-H23 lung 95.7% | NCI-H226 lung 92.2% | NCI-H322M lung 101% | HOP-62 NSCLC 98.8% | NCI-H460 lung 105% | HOP-92 NSCLC 108% | NCI-H522 lung 98.2% | A549/ATCC NSCLC 101% | 786-0 renal 105% | COLO 205 colon 109% | DU-145 prostate 111% | K-562 leukemia 108% | MALME-3M melanoma 93.2% | MDA-MB-231 breast 100% | RXF 393 renal 124% | SF-268 CNS 104% | SF-295 CNS 103% | SF-539 CNS 100% | UACC-257 melanoma 101% | M14 melanoma 99.8%

COC(=O)[C@H](CC(C)C)NC(=O)NC(=O)NC(=O)CI
inactive: NCI-H23 lung 73.5% | NCI-H226 lung 98.5% | NCI-H322M lung 98.2% | HOP-62 NSCLC 92.8% | NCI-H460 lung 85.9% | A549/ATCC NSCLC 98.2% | DU-145 prostate 109% | MDA-MB-231 breast 33.4% | RXF 393 renal 64.1% | SF-268 CNS 85% | SF-295 CNS 88.8% | SF-539 CNS 77.2% | UACC-257 melanoma 98.2% | M14 melanoma 63.5%
active: HOP-92 NSCLC -60.6% | NCI-H522 lung -79.2% | 786-0 renal -73.5% | COLO 205 colon -31.4% | K-562 leukemia 2.16% | MALME-3M melanoma -57%

NS(=O)(=O)c1ccc(CCN2C(=O)/C(=C\c3ccccc3)C=C2c2ccc(Cl)cc2)cc1
inactive: NCI-H23 lung 104% | NCI-H226 lung 102% | NCI-H322M lung 89.8% | HOP-62 NSCLC 95.5% | NCI-H460 lung 99.3% | HOP-92 NSCLC 76.3% | NCI-H522 lung 91.8% | A549/ATCC NSCLC 99.1% | 786-0 renal 96.4% | COLO 205 colon 115% | DU-145 prostate 115% | K-562 leukemia 94.8% | MALME-3M melanoma 95.1% | MDA-MB-231 breast 86.2% | RXF 393 renal 91% | SF-268 CNS 90.6% | SF-295 CNS 100% | SF-539 CNS 99.9% | UACC-257 melanoma 104% | M14 melanoma 99%

Cc1cc(SC#N)ncn1
inactive: NCI-H23 lung 103% | NCI-H226 lung 99% | NCI-H322M lung 103% | HOP-62 NSCLC 98.2% | NCI-H460 lung 99.5% | HOP-92 NSCLC 106% | NCI-H522 lung 92.3% | A549/ATCC NSCLC 93.5% | 786-0 renal 109% | COLO 205 colon 115% | DU-145 prostate 112% | K-562 leukemia 95.1% | MALME-3M melanoma 100% | MDA-MB-231 breast 93.3% | RXF 393 renal 105% | SF-268 CNS 111% | SF-295 CNS 128% | SF-539 CNS 103% | UACC-257 melanoma 103% | M14 melanoma 108%

Oc1cc(Nc2ccnc3cc(Cl)ccc23)c2ncccc2c1
inactive: NCI-H23 lung 73.8% | NCI-H226 lung 91% | NCI-H322M lung 99.7% | HOP-62 NSCLC 74.4% | NCI-H460 lung 75.5% | HOP-92 NSCLC 39.3% | NCI-H522 lung 76.7% | A549/ATCC NSCLC 84.2% | 786-0 renal 106% | COLO 205 colon 96.4% | DU-145 prostate 58.4% | K-562 leukemia 76.6% | MALME-3M melanoma 52% | MDA-MB-231 breast 14.8% | RXF 393 renal 68.6% | SF-268 CNS 73.8% | SF-295 CNS 108% | SF-539 CNS 93.9% | UACC-257 melanoma 82.2% | M14 melanoma 75.8%

C[C@@H]1C[C@H]2C(=O)O[C@@H](C)[C@H](NC(=O)[C@H](Cc3cc(F)cc(F)c3)NC(=O)Nc3ccc(Cl)cc3F)C(=O)N3C[C@H](O)C[C@H]3C(=O)N3CCN(C)C[C@H]3C(=O)N[C@@H](C)C(=O)N2C1
inactive: NCI-H23 lung 36.2% | NCI-H226 lung 52.6% | NCI-H322M lung 72.8% | HOP-62 NSCLC 47.8% | NCI-H460 lung 36% | HOP-92 NSCLC 37.8% | NCI-H522 lung 26.7% | A549/ATCC NSCLC 53.6% | 786-0 renal 74.1% | COLO 205 colon 12% | DU-145 prostate 41.3% | K-562 leukemia 27.7% | MALME-3M melanoma 45.4% | MDA-MB-231 breast 27.9% | RXF 393 renal 88.1% | SF-268 CNS 29.1% | SF-295 CNS 38.9% | SF-539 CNS 51.3% | UACC-257 melanoma 19.8% | M14 melanoma 72.9%

— PubChem BioAssay (NCI)
